In PubChem BioAssay AID1347420 (Sanford-Burnham Center for Chemical Genomics, 2020):
Hit rate of the full screen: of about 1,300 compounds, about 980 (75%) were called active. Roughly 4% stayed inconclusive and do not appear here. The list shows a part of the results. Residues, ends and D or L forms follow the SMILES beside them. *: point of attachment. Cbz = O=C(OCc1ccccc1)*

target: Sulfhydryl oxidase 1 (Homo sapiens) (UniProt O00391); assay: inhibition of human sulfhydryl oxidase QSOX1 – biochemical, HyperBlu H2O2 luminescence, HTS, primary screen (AID 1347420); conditions: recombinant QSOX1, HyperBlu H2O2 luminescence; at 12.5 µM; hits give high values; active = any value above zero; also: values above 100% were filed as inconclusive
Sequence (O00391 whole entry, looked up): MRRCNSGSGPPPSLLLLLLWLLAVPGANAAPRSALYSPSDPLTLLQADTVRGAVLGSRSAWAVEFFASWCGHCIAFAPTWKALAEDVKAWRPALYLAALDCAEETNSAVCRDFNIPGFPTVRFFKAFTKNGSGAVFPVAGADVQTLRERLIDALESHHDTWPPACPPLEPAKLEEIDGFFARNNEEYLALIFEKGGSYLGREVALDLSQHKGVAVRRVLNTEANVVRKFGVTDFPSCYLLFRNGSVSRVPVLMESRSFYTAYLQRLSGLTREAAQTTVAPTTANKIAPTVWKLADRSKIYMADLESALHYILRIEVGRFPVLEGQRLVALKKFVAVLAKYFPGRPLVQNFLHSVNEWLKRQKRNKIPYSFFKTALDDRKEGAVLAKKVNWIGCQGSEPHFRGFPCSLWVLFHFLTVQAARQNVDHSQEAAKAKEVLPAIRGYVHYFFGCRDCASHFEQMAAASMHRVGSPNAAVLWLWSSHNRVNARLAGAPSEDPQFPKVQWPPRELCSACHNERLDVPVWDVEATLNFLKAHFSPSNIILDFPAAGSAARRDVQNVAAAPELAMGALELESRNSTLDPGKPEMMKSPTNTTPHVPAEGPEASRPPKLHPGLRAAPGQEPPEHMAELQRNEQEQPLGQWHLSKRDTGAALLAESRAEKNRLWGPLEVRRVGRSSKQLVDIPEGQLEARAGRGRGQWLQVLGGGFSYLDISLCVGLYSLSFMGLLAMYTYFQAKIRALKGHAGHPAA

inhibition, active:
CC1=C(/C=C/C(C)=C/C=C/C(C)=C/C(=O)O)C(C)(C)CCC1 11.4%
NS(=O)(=O)C1=[C+]C=[C+]c2c1c([N+](=O)[O-])cc1nc([O-])c([O-])nc21 79%
CC1=C(/C=C/C(C)=C/C=C/C(C)=C\C(=O)O)C(C)(C)CCC1 3.1%
N[C@H](C(=O)O)c1cc(O)cc(O)c1 5.6%
NC(=O)c1ncn([C@@H]2O[C@H](CO)[C@@H](O)[C@H]2O)n1 6.1%
NC(Cc1ccc(Cl)cc1)C(=O)O (stereo not drawn) 6.1%
NCCCNCCCCNCCCN 19.3%
O=c1[nH]cc(F)c(=O)[nH]1 13.9%
Fc1ccc([C@@H]2CCNC[C@H]2COc2ccc3c(c2)OCO3)cc1 15.8%
O=c1[nH]c2cc(C(F)(F)F)ccc2n1-c1cc(C(F)(F)F)ccc1O 11.5%
Cc1nc(N=Nc2ccc(C(=O)O)cc2)c(COP(=O)(O)O)c(C=O)c1O 14.2%
O=C1c2ccccc2C(=O)c2c(NCCc3ccc(O)cc3)ccc(NCCc3ccc(O)cc3)c21 60.9%
O=[N+]([O-])c1ccc(-c2nc(-c3ccc(F)cc3)c(-c3ccncc3)[nH]2)cc1 92.4%
CN(C)CCOC(=O)COc1ccc(Cl)cc1 2.2%
CCCCCCCC/C=C\CCCCCCCC(=O)NCCO 0.4%
COC(=O)C1=C(C)NC(C)=C(C(=O)OC(C)(C)CN(C)CCC(c2ccccc2)c2ccccc2)C1c1cccc([N+](=O)[O-])c1 (stereo not drawn) 21.8%
NC(C(=O)N[C@@H]1C(=O)N2C(C(=O)O)=C(Cl)CS[C@H]12)c1ccccc1 (stereo partly drawn) 23.8%
C[C@@H]1C(=O)NC2=Nc3cccc(Cl)c3CN21 3.4%
CN1CCCC1CCOC(C)(c1ccccc1)c1ccc(Cl)cc1 (stereo not drawn) 7.6%
NC1C=CC=C(C(=O)O)C1 (stereo not drawn) 21.6%
OCC1NCC(O)C(O)C1O (stereo not drawn) 14.4%
CN/C(=C\[N+](=O)[O-])NCCSCc1ccc(CN(C)C)o1 14.5%
O=C(O)CCCC[C@@H]1CCSS1 0.1%
N=C(N)SCCc1ccc(CCSC(=N)N)cc1 9%
O=C1OC(=O)C2C3CCC(O3)C12 (stereo not drawn) 9.8%
N[C@H](CO)C(=O)O 6.6%
CC(C)C(=O)c1c(C(C)C)nn2ccccc12 12.7%
CC(C)(C)c1onc(OCP(=O)(O)O)c1CC(N)C(=O)O (stereo not drawn) 24.4%
CC[C@H](NC(=O)c1c(C)c(-c2ccccc2)nc2ccccc12)c1ccccc1 9.3%
Nc1nc2c(ncn2COC(CO)CO)c(=O)[nH]1 10.7%
C=Cc1c(C)c2cc3[nH]c(cc4nc(cc5nc(cc1[nH]2)C(C)=C5CCC(=O)O)C(CCC(=O)O)=C4C)c(C)c3C=C 29.8%
CN1CCN(CCCN2c3ccccc3Sc3ccc(C(F)(F)F)cc32)CC1 97%
C=CCn1c(=O)c2c(nc(-c3ccc(S(=O)(=O)O)cc3)n2C)n(C)c1=O 1.4%
O=C(OCCN1CCOCC1)C1(c2ccccc2)CCCCC1 14.9%
Nc1nc(N)c(N=O)c(OCC2CCCCC2)n1 29.8%
CNC(=O)Oc1ccc2c(c1)[C@]1(C)CCN(C)[C@@H]1N2C 17.7%
CC#C[C@]1(O)CC[C@H]2[C@@H]3CCC4=CC(=O)CCC4=C3[C@@H](c3ccc(N(C)C)cc3)C[C@@]21C 89.8%
c1cc(CN2CCCCC2)cc(OCCCNc2nc3ccccc3s2)c1 7.9%
Cn1cc(C(F)(F)F)nc1-c1ccc(OCC(O)CNCCOc2ccc(O)c(C(N)=O)c2)cc1 (stereo not drawn) 45.1%
COc1cc2c(CCNC(C)=O)c[nH]c2cc1Cl 14.3%
CCC1(O)CC2CN(CCc3c([nH]c4ccccc34)[C@@](C(=O)OC)(c3cc4c(cc3OC)N(C=O)C3[C@]45CCN4CC=C[C@@](CC)([C@@H](OC(C)=O)[C@]3(O)C(=O)OC)[C@H]45)C2)C1 (stereo partly drawn) 2.9%
COc1ccccc1N1CCN(CC(O)COc2cccc3ccccc23)CC1 (stereo not drawn) 11.9%
CCCCNC(=O)NS(=O)(=O)c1ccc(C)cc1 10.2%
CC1(C)CCC=[N+]1[O-] 6.8%
NC1=NCC2c3ccccc3Cc3ccccc3N12 (stereo not drawn) 2.9%
CCCCc1oc2ccccc2c1C(=O)c1cc(I)c(OCCN(CC)CC)c(I)c1 18%
C[C@](N)(Cc1ccc(O)cc1)C(=O)O 2.9%
O=C(N[C@@H](Cc1ccccc1)C(=O)CCl)OCc1ccccc1 0.2%
CN1CCc2cc(Cl)c(O)cc2[C@@H](c2ccccc2)C1 35.8%
N[C@H](C(=O)O)[C@H](Cc1ccccc1)C(=O)O 4.3%
NC(N)=NC(=O)Cc1c(Cl)cccc1Cl 16.4%
CC(C)(C)c1ccc(C(=O)CCCN2CCC(OC(c3ccccc3)c3ccccc3)CC2)cc1 8.3%
CC(C)(C)C(=O)Oc1ccc(S(=O)(=O)Nc2ccccc2C(=O)NCC(=O)O)cc1 18.6%
COC(=O)[C@H]1[C@H]2C[C@H]3c4[nH]c5ccccc5c4CCN3C[C@H]2CC[C@@H]1O 50.6%
CC(=O)Oc1ccccc1C(=O)O 12.4%
CC(=O)C(C)=O 5.7%
N=C(N)N1CCc2ccccc2C1 18.5%
CC1CCN(CC[C@H]2CCCN2S(=O)(=O)c2cccc(O)c2)CC1 2.8%
Nc1ccc(N2C(=O)c3ccccc3C2=O)c(Cl)c1 7.7%
NCCCC(=O)O 25.9%
Cc1cc2c(cc1Cl)N(C(=O)Nc1ccnc3ccccc13)CC2 52.9%
N#Cc1cc([N+](=O)[O-])c2sc(C(N)=O)[n+]([O-])c2c1 25.4%
CCCCC#Cc1nc(NC)c2ncn([C@@H]3O[C@H](CO)C(O)[C@@H]3O)c2n1 (stereo partly drawn) 20.2%
CC(C)NC[C@H](O)COc1cccc2[nH]ccc12 12.2%
NC(=Nc1ccccc1)NC(=O)c1nc(Cl)c(N)nc1N 13.3%
CC12C(=O)OC(=O)C1(C)C1CCC2O1 (stereo not drawn) 1.8%
CCNC(=O)N1CCN(CCCC(c2ccc(F)cc2)c2ccc(F)cc2)CC1 8.8%
Cc1ccc(O)c(N=Nc2ccccc2)n1 30.2%
CC(=O)N[C@@H](CS)C(=O)O 43.1%
Oc1ccccc1O 62.9%
Cc1cn([C@H]2C=C[C@@H](CO)O2)c(=O)[nH]c1=O 21.2%
CN(C)CC/C=C1\c2ccccc2COc2ccccc21 5%
Clc1ccc(N2CCN(Cc3cc4ccccn4n3)CC2)cc1 63.8%
CCN1CCc2nc(N)oc2CC1 48.7%
Cn1c(=O)c2c(nc(/C=C/c3cccc(Cl)c3)n2C)n(C)c1=O 8.5%
Cc1nc2c(OCc3ccccc3)cccn2c1CC#N 11.8%
O=C(c1ccccc1)c1ccc2n1CCC2C(=O)O (stereo not drawn) 12.6%
Cc1nc2sccn2c(=O)c1CCN1CCC(=C(c2ccccc2)c2ccc(F)cc2)CC1 2.9%
O=C1c2c(O)cc(O)cc2OC(c2ccc(O)c(O)c2)C1O (stereo not drawn) 65.2%
C/C(=C\c1ccc(C(=O)O)cc1)c1ccc2c(c1)C(C)(C)CCC2(C)C 5.8%
CCc1ccc2c(-c3cccc(Cl)c3)nc(=O)n(CC)c2n1 20%
C=C[C@H]1CN2CC[C@@H]1C[C@@H]2[C@H](O)c1ccnc2ccc(OC)cc12 4.7%
Cc1cnc(NC(=O)C2=C(O)c3ccccc3S(=O)(=O)N2C)s1 44.2%
N=C(N)c1ccc(OCCCCCOc2ccc(C(=N)N)cc2)cc1 14.9%
CCCCCCCC/C=C\CCCCCCCC(=O)NCCc1ccc(O)c(O)c1 1.1%
COc1ccc2c(c1)c(CC(=O)O)c(C)n2C(=O)c1ccc(Cl)cc1 15.5%

inhibition, inactive:
CC(C)[C@H](NC(=O)OCc1ccccc1)C(=O)N[C@H](C=O)Cc1ccccc1 (Cbz-Val-Phe-aldehyde) -15.7%
CCCCS(=N)(=O)CCC(N)C(=O)O (stereo not drawn) -11.1%
Cc1cn[nH]c1 -6.5%
Cn1ccc2cc3c(cc21)CCN3C(=O)Nc1cccnc1 -4.6%
CCCCCC(O)CCCC(=O)O (stereo not drawn) -0.3%
Cc1cccc(-c2[nH]c(C(C)(C)C)nc2-c2ccc3nccnc3c2)n1 -12.5%
CN(C)CCCN1c2ccccc2CCc2ccc(Cl)cc21 -0.4%
CCN(CC)CCOC(=O)c1ccc(N)cc1 -5.5%
CCNc1nc2c(ncn2[C@H]2C[C@H](O)[C@@H](CO)O2)c(=O)[nH]1 -2.5%
CN(C)C/C=C(/c1ccc(Br)cc1)c1cccnc1 -9.2%
N=C(N)c1ccccc1 -0.4%
CCOC(=O)C(C)(C)Oc1ccc(Cl)cc1 -1.7%
CC(C)[C@@H]1CC[C@@H](C)C[C@@H]1P(=O)(c1ccccc1)c1ccccc1 -5.2%
c1ccc2nc(C3=NCCN3)ccc2c1 -4.5%
CNC1(C)C2CCC(C2)C1(C)C (stereo not drawn) -4.4%
C=C(C)C1CC=C(C(=O)O)CC1 (stereo not drawn) -10.6%
CCc1cccc2c3c([nH]c12)C(CC)(CC(=O)O)OCC3 (stereo not drawn) -6%
COCCc1ccc(OCC(O)CNC(C)C)cc1 (stereo not drawn) -17.5%
CN(C)CCC(c1ccc(Br)cc1)c1ccccn1 (stereo not drawn) -10.9%
CC(=O)O[C@]1(C(C)=O)CC[C@H]2[C@@H]3C=C(Cl)C4=CC(=O)[C@@H]5C[C@@H]5[C@]4(C)[C@H]3CC[C@@]21C -5.1%
CCCCS(=N)(=O)CC[C@H](N)C(=O)O (stereo partly drawn) -12.9%
C=CC(N)CCC(=O)O (stereo not drawn) -9.5%
